Screens deposited in PubChem by National Center for Advancing Translational Sciences (NCATS).
Tau ThT inhib: blocks human tau fibril formation measured by thioflavin T | recombinant tau K18 P301L, heparin-induced fibrillization, ThT fluorescence | AID 1460 | Potency, µM (doses to about 57.4 µM), for the others: at the top dose activity, negative = inhibition, actives largely listed as inhibitors | hit rate 2.1% among 270,000; further: potency means the concentration at half of the fitted maximal effect; nearly all actives have a fitted effect of over 55% in size
Target sequence (P10636 561-689 P618L limits assumed): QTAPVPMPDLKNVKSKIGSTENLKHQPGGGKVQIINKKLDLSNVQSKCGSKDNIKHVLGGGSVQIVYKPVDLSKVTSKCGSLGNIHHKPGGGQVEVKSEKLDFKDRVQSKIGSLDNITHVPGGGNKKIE
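Tau K18 P301L fragment (15 uM unlabeled plus 0.24 uM Alexa 594-labeled) in 100 mM sodium acetate pH 7 with compound, fibrillization induced by 20 uM heparin for 6 hr at 37 C. Thioflavin T (30 uM) added, fluorescence read after 1 hr (ex 450, em 510 nm).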
Tau fluor cs: counter-screen for tau fibril formation inhibitors | tau K18 P301L Alexa594 fluorescence, heparin fibrillization | Potency, µM (doses to about 57.7 µM), without a hit: at the top dose activity change, negative = decrease | hit rate 0.93% among 280,000; further: potency means the concentration at half of the fitted maximal effect; nearly all actives have a fitted effect of over 55% in size
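Human tau K18 P301L (15 uM unlabeled, 0.24 uM Alexa 594-labeled) in 100 mM sodium acetate pH 7 with 20 uM heparin, 6 hr at 37 C. ThT 30 uM added, 1 hr ambient; Alexa 594 FP and total fluorescence read at 555/632 nm.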
Tau FP inhib: tau fibrillization inhibition (FP) | K18 P301L tau heparin fibrillization, Alexa594 FP, 6 h | Potency, µM (series often up to 57.7 µM), inactives show at the top dose activity, negative = inhibition, actives largely listed as inhibitors | hit rate 0.39% among 280,000 | AID 1468; further: potency means the concentration at half of the fitted maximal effect; nearly all actives have a fitted effect of over 55% in size
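Heparin (20 uM) drove fibril formation of recombinant tau K18 P301L, 15 uM unlabeled with 0.24 uM Alexa 594 label, for 6 hr at 37 C in 100 mM sodium acetate pH 7. Fluorescence polarization (555/632 nm) read 1 hr after 30 uM ThT.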
Coupling enz: inhibits coupling enzyme system, counter-screen for aldolase hits. coupling enzyme system counterscreen, AmpLite Red fluorescence. activity change, negative = inhibition, % at 58.2 µM, hits read low. hit rate 0.67% among 290,000. AID 2472; in the data active means activity change below about -30%
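Counterscreen of the coupled detection system alone, without aldolase: glyceraldehyde-3-phosphate coupling enzymes plus AmpLite Red readout. Compounds at 57.5 uM final, 10 min RT preincubation, 20 min RT reaction, fluorescence 525/598 nm.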
USP1 inh: blocks the human USP1/UAF1 deubiquitinase complex; O94782; recombinant USP1/UAF1, Ub-Rhodamine cleavage fluorescence; Potency, µM (doses to about 57.1 µM), inactives show at the highest dose activity change, negative = inhibition, usual class: inhibitors; hit rate 0.23% among 390,000; further: potency means the concentration at half of the fitted maximal effect; nearly all actives have a fitted effect of over 60% in size
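Step one: compound is pinned into 1nM USP1/UAF1 in HEPES pH 7.8 buffer with TCEP. Step two: 15 min room-temperature incubation. Step three: Ub-Rho (150nM final) starts cleavage, tracked by fluorescence over six one-minute reads.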
Starred values were filed as active, the others as inactive; ? = inconclusive; . = no result shown; ! = not active in a repeat; [ ] = another dose, or the depositor's remark. Only some compounds are listed: those with a hit (about 2.3% of all), similar ones and a draw of the others. Unless noted, the call rests on the fitted dose curve; in most records, active means well fitted curve in the direction sought with a large enough effect; inconclusive means small, poorly fitted or top-dose-only effect, or another doubt; inactive means no such curve, though single readings can be large; an effect the other way counts as inactive or inconclusive. On the % scale 0 is the no-effect control and ±100 the full control effect.

SMILES	Tau ThT inhib	Tau fluor cs	Tau FP inhib	Coupling enz	USP1 inh
COc1ccc(NC(=O)CSc2nnc(-c3nonc3NC(C)=O)n2-c2ccccc2)cc1	1%	-20%	12%	.	-10%
C=C1N(C)c2cc([N+](=O)[O-])c(N)cc2C1(C)C	2%	5%	7%	-41*	-14%
COc1ccc(-c2nc3c(c4c2C[C@H](c2ccccc2)OC4)CN(S(=O)(=O)c2ccc(C)cc2)CC3)c(C)c1	8%[11.5 µM]	6%[11.6 µM]	0%[11.6 µM]	2	.
COc1cc2nc(SCc3ccc(C)cc3)n3nc(CCn4nc(C)cc4C)nc3c2cc1OC	-9%	-10%	-13%	.	-21%
COc1ccccc1N(O)C1CC(=O)N(c2ccc(Br)cc2)C1=O (stereo not drawn)	14µM*	?	?	-4	-11%
CCOc1ccc(NC(=O)c2c(NCc3sccc3C)sc3c2CCCCC3)cc1	14µM*	?	?	.	?
CCC1(C)Cc2c(C#N)c(N)n(-c3ccccc3)c(=S)c2CO1 (stereo not drawn)	9%	4%	-9%	1	-21%
CCOC(=O)CN=C1CC(C)(C)CC2=C1Sc1ncnc(N(C)C)c1N2	16µM*	?	-19%	-47*	-10%
Cc1ccc(NC(=O)C(=O)NCC(c2cccnc2)N2CCc3ccccc32)cc1Cl (stereo not drawn)	-7%	-5%	-1%	.	-17%
O=C(Nc1ccc(N2CCCC2)cc1)c1cccc(F)c1	13µM*	?	?	-4	-16%
O=c1cc(-c2c(F)c(F)c(F)c(F)c2F)oc2c(F)c(F)c(F)c(F)c12	14µM*	?	?	0	.
Cc1cc(C)c2c(=O)n(CC(=O)Nc3cccc(F)c3)sc2n1	14µM*	-23%	14µM*	2	-8%
Cc1ccc2nc(-c3c[nH]c4ccccc34)c(Nc3ccccc3)n2c1	-7%	?	2%	.	?
COCCCNC(=O)c1c[nH]c2ccc(S(=O)(=O)N3CCc4ccccc43)cc2c1=O	10%	?	28µM*	0	-13%
COc1cc(-c2nc(-c3ccccc3)c(-c3cccs3)[nH]2)cc(OC)c1OC	-21%	?	?	-2	-13%
Cc1cc(OCC(=O)NC(Cc2c[nH]c3ccccc23)C(=O)O)ccc1Cl (stereo not drawn)	-8%	-1%	8%	.	-12%
O=c1[nH]c(=O)c2nnc(N/N=C\c3ccc(O)cc3)nc2[nH]1	4µM*	-10%	-1%	3	-21%
COc1cc(/C=C(\C#N)c2nc3ccccc3[nH]2)cc(Br)c1OCc1ccc(F)cc1	?	?	?	-4	-1%
O=C(CN1C(=O)NC2(CCCC2)C1=O)NCCc1ccc(Cl)cc1Cl	.	.	.	.	-12%
COc1cccc(Nc2nc(-c3cccc(N4C(=O)c5ccccc5C4=O)c3)cs2)c1	?	7.9µM*[quencher]	?	-2	-12%
O=C1C(=C(O)c2ccccc2)C(=O)c2ccccc21	?	-22%	?	-1	?
CC(=O)N1N=C(c2cccc([N+](=O)[O-])c2)OC1c1ccc(Br)cc1 (stereo not drawn)	2%	-12%	3%	0	-20%
O=C1/C(=C\c2ccco2)SC(=S)N1c1ccc(O)cc1	18µM*	?	-9%	-20	-6%
COc1cc(NC(C)CCCN)c2ncccc2c1Oc1ccccc1 (stereo not drawn)	?	-25%	10%	-30*	-23%
CCSc1nn(CC(=O)Nc2ccc(C(=O)OC)cc2)c(N)c1S(=O)(=O)c1ccc(C)cc1	-2%	?	25µM*	.	-13%
SMILES	Tau ThT inhib	Tau fluor cs	Tau FP inhib	Coupling enz	USP1 inh
COc1ccc2c(C#N)c3ccccn3c2c1	-10%	-29%	?	-37*	-21%
CC(C)N1CCc2c(sc(N)c2C#N)C1	?	-11%	?	-7	?
COc1ccccc1N1CCN(c2ccc([N+](=O)[O-])cc2Cl)CC1	8.9µM*	?	1%	0	-9%
CCOC(=O)c1cnc2ccc(C(=O)OC)cc2c1Nc1ccc(N2CCOCC2)cc1	14µM*	?	-1%	.	-36%
C=CCOC(=O)C1(C(NC(=O)OC)c2ccccc2)C(=O)Cc2ccccc21 (stereo not drawn)	-5%	-1%	5%	3	.
c1ccc(-c2nnc(-c3ccco3)o2)cc1	-13%	-5%	0%	3	-12%
COc1cc(/C=c2\s/c(=C(/C#N)C(=O)N3CCCC3)n(-c3ccccc3)c2=O)ccc1O	?	-7%	2%	0	-20%
